Results as given in PubChem BioAssay AID1347426 (Functional Genomics Laboratory (NCATS/FGL), 2020).
In all, about 31,000 sequences went through this assay and about 1,400 (4.5%) were called active. This excerpt belongs to a sample that is enriched for actives. Values without a mark were called inactive.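 The calls were made as follows: active = median seed-adjusted z-score above 1 or below -1; inactive = the rest.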

Assay: Novel Modifiers of Survival Motor Neuron (SMN) Protein: Gene Identification via Genome-wide siRNA Screen;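 also: luminescence tracks full-length SMN protein made from the SMN2 reporter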
Settings: HEK293T SMN2-luciferase reporter, siRNA knockdown, 72 h; actives lie on both sides
Method in brief: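 Each of three siRNAs per gene is reverse-transfected (1 pmol) into reporter HEK293T cells whose luciferase output tracks SMN protein level. After 72 h culture, ONE-Glo luminescence is control-normalized, log10-transformed and MAD-standardized; Common Seed Analysis deprioritizes seed-driven hits.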

**Q.** For GAGCAGUUCGAACACCUUATT against RBM4B, which median seed-adjusted z-score is on record?
**A.** The median seed-adjusted z-score was -0.251.

**Q.** With CAAGAAAACCAGAAUGGAATT against SERPING1 as the sequence, how does the median seed-adjusted z-score read?
**A.** The median seed-adjusted z-score was -0.244.

**Q.** For GGAAUUGUGGUGUUAGUAATT against POLN, which median seed-adjusted z-score is on record?
**A.** Its median seed-adjusted z-score is -0.129.

**Q.** Which median seed-adjusted z-score does the source give for GGAUACAUUAAGCUAAUAATT against PRMT3 here?
**A.** Its median seed-adjusted z-score is 0.00875.

**Q.** For GAUGUAAACCCUGAACUAATT against CSRP2, which median seed-adjusted z-score is on record?
**A.** Its median seed-adjusted z-score is -0.829.

**Q.** For GCUCUACGCAAGGAGAUCATT against BATF, which median seed-adjusted z-score is on record?
**A.** Its median seed-adjusted z-score is -0.0501.

**Q.** For GACCAAAAUUUGGAUACAATT against CTSL2, which median seed-adjusted z-score is on record?
**A.** The median seed-adjusted z-score was -1.04 (active).

**Q.** With GAGCUGUAUUUCUAUGUCATT against PLXNA3 as the sequence, how does the median seed-adjusted z-score read?
**A.** Its median seed-adjusted z-score is 0.255.

**Q.** Which median seed-adjusted z-score does the source give for CAACGACAGCAGUCCCAUUTT against EGR1 here?
**A.** Its median seed-adjusted z-score is 0.0836.

**Q.** For GAGUGUACCUGGAAUGUCUTT against ARNTL2, which median seed-adjusted z-score is on record?
**A.** The median seed-adjusted z-score was 0.102.

**Q.** For GGAAUCUCAUUUUAUCGUATT against SLC7A2, which median seed-adjusted z-score is on record?
**A.** The median seed-adjusted z-score was -0.245.

**Q.** With CCUCAUUGAUAACACUAAATT against GBP2 as the sequence, how does the median seed-adjusted z-score read?
**A.** The median seed-adjusted z-score was -0.263.

**Q.** With GAACCAAAUUGUACGAGAATT against IRX3 as the sequence, how does the median seed-adjusted z-score read?
**A.** The median seed-adjusted z-score was -0.285.

**Q.** For GCACAGUAGUCACCAAUGATT against FUCA2, which median seed-adjusted z-score is on record?
**A.** The median seed-adjusted z-score was 0.562.

**Q.** With CCCGGUCACUUCUGAGAAATT against ZNF696 as the sequence, how does the median seed-adjusted z-score read?
**A.** The median seed-adjusted z-score was 0.17.

**Q.** With CAAGAAUGUUACUAACAAUTT against TPM4 as the sequence, how does the median seed-adjusted z-score read?
**A.** Its median seed-adjusted z-score is -0.407.

**Q.** With GGAACACUUUCUCUCUAGATT against NOD2 as the sequence, how does the median seed-adjusted z-score read?
**A.** The median seed-adjusted z-score was 0.129.

**Q.** For GGUUGCUACGGGAACAAUATT against ARSD, which median seed-adjusted z-score is on record?
**A.** The median seed-adjusted z-score was -0.447.

**Q.** With GCCGGAAACAAAUACGUGATT against ZNF677 as the sequence, how does the median seed-adjusted z-score read?
**A.** The median seed-adjusted z-score was -0.441.

**Q.** Which median seed-adjusted z-score does the source give for GAAUAACCGUUGGUUUAAUTT against U2AF1 here?
**A.** Its median seed-adjusted z-score is 2.08 (active).

**Q.** With GAAGAACUCGAUCAGCUAATT against MYH4 as the sequence, how does the median seed-adjusted z-score read?
**A.** The median seed-adjusted z-score was -1.8 (active).

**Q.** Which median seed-adjusted z-score does the source give for CCAUGGCAGUACCAACUAGTT against CREM here?
**A.** Its median seed-adjusted z-score is -2.37 (active).

**Q.** Which median seed-adjusted z-score does the source give for CGUCAUCAGACUCAAUGAATT against 12-Sep here?
**A.** The median seed-adjusted z-score was 0.286.

**Q.** For GUGUCAGAGUUUAUAUCAATT against PDE4D, which median seed-adjusted z-score is on record?
**A.** Its median seed-adjusted z-score is 0.

**Q.** For AGUGGUCCCUUCACAGGAATT against GNRH2, which median seed-adjusted z-score is on record?
**A.** Its median seed-adjusted z-score is 1.13 (active).

**Q.** Which median seed-adjusted z-score does the source give for CACUAGAUCGCGAUAAUAATT against DDB1 here?
**A.** The median seed-adjusted z-score was 0.231.

**Q.** For AUACAUCAAAGAUUAGUAATT against NTS, which median seed-adjusted z-score is on record?
**A.** Its median seed-adjusted z-score is 0.518.

**Q.** For CCAUCAACACUGAAUUGCATT against SEC22B, which median seed-adjusted z-score is on record?
**A.** The median seed-adjusted z-score was -0.106.

**Q.** With GACUGUGAGACUUACCAUATT against MED20 as the sequence, how does the median seed-adjusted z-score read?
**A.** The median seed-adjusted z-score was -1.66 (active).

**Q.** Which median seed-adjusted z-score does the source give for CUUGCAAUGUCGAAGCUUATT against CDH8 here?
**A.** Its median seed-adjusted z-score is 0.169.

**Q.** Which median seed-adjusted z-score does the source give for GGACUUCUUUUGUCAUGCATT against BCKDHB here?
**A.** The median seed-adjusted z-score was 0.366.

**Q.** With CCAAGUCCCAUACAACAAATT against C1S as the sequence, how does the median seed-adjusted z-score read?
**A.** The median seed-adjusted z-score was -0.561.

**Q.** For AGAUCGAGCCGGACAUGAUTT against NACC1, which median seed-adjusted z-score is on record?
**A.** The median seed-adjusted z-score was 1.59 (active).

**Q.** Which median seed-adjusted z-score does the source give for GAGAUGAACCGGAACAUCATT against LOC650864 here?
**A.** Its median seed-adjusted z-score is 0.214.

**Q.** Which median seed-adjusted z-score does the source give for GGAGAAAGGAUCACGCUAATT against KCTD1 here?
**A.** The median seed-adjusted z-score was 0.

**Q.** With CAGGUUUUCUACAACAACATT against ABCA2 as the sequence, how does the median seed-adjusted z-score read?
**A.** The median seed-adjusted z-score was -1.18 (active).

**Q.** With GGAAAGAACUACCUCCUGATT against TREH as the sequence, how does the median seed-adjusted z-score read?
**A.** The median seed-adjusted z-score was 0.396.

**Q.** With CUAGAGUAUUUUGAUCUAATT against FAT2 as the sequence, how does the median seed-adjusted z-score read?
**A.** The median seed-adjusted z-score was -0.286.

**Q.** Which median seed-adjusted z-score does the source give for GAUGAUAUUUAUUCACCAATT against ZBTB25 here?
**A.** Its median seed-adjusted z-score is 0.

**Q.** With CCGUCGAAUUUGAAGGUGATT against SULF1 as the sequence, how does the median seed-adjusted z-score read?
**A.** Its median seed-adjusted z-score is -0.128.

**Q.** Which median seed-adjusted z-score does the source give for UCACUUUCCCUGUAAAUAUTT against CD84 here?
**A.** The median seed-adjusted z-score was 0.629.

**Q.** For GGAAUUGGUUUCAGUCAAATT against RCOR1, which median seed-adjusted z-score is on record?
**A.** The median seed-adjusted z-score was -1.13 (active).

**Q.** With GAUACUAGCUAUUUUGACATT against MAST2 as the sequence, how does the median seed-adjusted z-score read?
**A.** The median seed-adjusted z-score was 0.27.

**Q.** With GGGAGGUAGUAAUCCUACATT against PPP1R12B as the sequence, how does the median seed-adjusted z-score read?
**A.** Its median seed-adjusted z-score is 0.416.

**Q.** For CCAGCGAGCUGAUCCUCAATT against MYCN, which median seed-adjusted z-score is on record?
**A.** The median seed-adjusted z-score was 0.00242.

**Q.** With GCAGAAGACUAGAGAGACUTT against ABCC5 as the sequence, how does the median seed-adjusted z-score read?
**A.** Its median seed-adjusted z-score is 0.00533.

**Q.** For GCAAAUGUCAGAGAUUGAATT against SFXN5, which median seed-adjusted z-score is on record?
**A.** Its median seed-adjusted z-score is 0.

**Q.** For GAAAGACAGAUCAAGAUUUTT against HOXB7, which median seed-adjusted z-score is on record?
**A.** Its median seed-adjusted z-score is -0.153.

**Q.** Which median seed-adjusted z-score does the source give for CCAAAACAGUGGAGAGAGATT against BIN3 here?
**A.** Its median seed-adjusted z-score is 0.16.

**Q.** With CCUCAUUGAUCAUCACCGATT against ZNF567 as the sequence, how does the median seed-adjusted z-score read?
**A.** The median seed-adjusted z-score was -0.114.

**Q.** With CAACAGCGAUUUGAUGGAATT against ERO1L as the sequence, how does the median seed-adjusted z-score read?
**A.** The median seed-adjusted z-score was -0.251.

**Q.** Which median seed-adjusted z-score does the source give for GCACGGAAAUUCUACAAGATT against ABCA4 here?
**A.** The median seed-adjusted z-score was -1.09 (active).

**Q.** For UGAUAAGGAUAACAAGAGATT against CAMP, which median seed-adjusted z-score is on record?
**A.** The median seed-adjusted z-score was -0.622.

**Q.** For GAAAAUCACCAAAACAUACTT against WHSC1, which median seed-adjusted z-score is on record?
**A.** Its median seed-adjusted z-score is 1.17 (active).
